According to PubChem BioAssay (Tox21):
“And” between values parts separate entries of the source, which are not always exact repeats. Equal values may be shown once. Results filed as inconclusive are left out. Entries that show only a call come without a potency. Some structures have more than one record in an assay (separate samples or runs), and their calls can disagree. The source made the active and inactive calls. Unless noted, the call rests on the fitted dose curve; in most records, active means well fitted curve in the direction sought with a large enough effect in the repeat runs; inconclusive means weak or mixed curves; inactive means no such curve, though single readings can be large; an effect the other way counts as inactive or inconclusive.

Experiments:
[1] = qHTS assay to identify small molecule antagonists of the glucocorticoid receptor (GR) signaling pathway - cell viability counter screen (AID 720693); further: nearly all actives have a fitted effect of over 55% in size; further: potency means the concentration at half of the fitted maximal effect
[2] = qHTS assay for identifying genotoxic compounds that show differential cytotoxicity against isogenic chicken DT40 cell lines with known DNA damage response pathways - wild type cell line (AID 743012); further: nearly all actives have a fitted effect of over 60% in size; further: potency means the concentration at half of the fitted maximal effect
In short: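 Cells (DT40 wild type, 300/well) are treated with DMSO-dissolved compounds after a ~0.5 h pre-incubation and kept 40 h at 37 C/5% CO2. Viability is then measured by CellTiter-Glo luminescence following 30 min at room temperature.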

[3] = qHTS assay for identifying genotoxic compounds that show differential cytotoxicity against isogenic chicken DT40 cell lines with known DNA damage response pathways - Rev3 mutant cell line (AID 743014); further: nearly all actives have a fitted effect of over 55% in size; further: potency means the concentration at half of the fitted maximal effect
[4] = qHTS assay for identifying genotoxic compounds that show differential cytotoxicity against isogenic chicken DT40 cell lines with known DNA damage response pathways - Rad54/Ku70 mutant cell line (AID 743015); further: nearly all actives have a fitted effect of over 60% in size; further: potency means the concentration at half of the fitted maximal effect
[5] = qHTS assay to identify small molecule antagonists of the androgen receptor (AR) signaling pathway - cell viability counter screen (AID 743033; further: nearly all actives have a fitted effect of over 45% in size; further: potency means the concentration at half of the fitted maximal effect)
[6] = molecular target: Androgen receptor (Homo sapiens) (UniProt P10275); test: qHTS assay to identify small molecule antagonists of the androgen receptor (AR) signaling pathway (AID 743035; active means well fitted inhibition curve with a large enough effect in the signal ratio in the repeat runs, not every such curve was filed as active; the % refers to the signal ratio)
In short: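 Antagonism is scored as loss of R1881-driven beta-lactamase reporter expression in HEK293 cells carrying the reporter under a UAS element, after 16 h co-treatment at 37C and a 2 h room-temperature FRET substrate read.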

[7] = molecular target: Androgen receptor (Homo sapiens) (UniProt P10275); test: qHTS assay to identify small molecule agonists of the androgen receptor (AR) signaling pathway (AID 743036; active means well fitted activation curve with a large enough effect in the signal ratio in the repeat runs, with a control signal flat, not every such curve was filed as active; the % refers to the signal ratio)
In short: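 Fluorescence from a beta-lactamase FRET substrate served as read-out in AR-UAS-bla GripTite HEK293 cells. Cells were treated with DMSO-dissolved compounds for 16 h at 37C, then with LiveBLAzer B/G substrate for 2 h at room temperature.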

[8] = molecular target: Androgen receptor (Homo sapiens) (UniProt P10275); test: qHTS assay to identify small molecule agonists of the androgen receptor (AR) signaling pathway using the MDA cell line (AID 743040; further: nearly all actives have a fitted effect of over 20% in size; further: potency means the concentration at half of the fitted maximal effect)
In short: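 Cells plated, 5 h at 37C/0% CO2; compound or DMSO pinned; 16 h at 37C; ONE-Glo added; luminescence measured after 30 min at room temperature. Reporter line: MDA-kb2 with MMTV-luciferase responsive to AR and GR.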

[9] = qHTS assay to identify small molecule antagonists of the androgen receptor (AR) signaling pathway using the MDA cell line - cell viability counter screen (AID 743041; further: nearly all actives have a fitted effect of over 45% in size)
In short: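 Cells were plated at 3,000 per well and left 5 h. Compounds in DMSO were then pinned in, followed by R1881. After 16 h at 37C, CellTiter-Fluor fluorescence gave viability.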

[10] = molecular target: Androgen receptor (Homo sapiens) (UniProt P10275); test: qHTS assay to identify small molecule antagonists of the androgen receptor (AR) signaling pathway using the MDA cell line (AID 743042; further: nearly all actives have a fitted effect of over 55% in size; further: potency means the concentration at half of the fitted maximal effect)
In short: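 Antagonist mode: compounds plus R1881 agonist added to MDA-kb2 AR-luc cells, incubated 16 h at 37C. Luciferase reporter luminescence quantified, with multiplexed CellTiter-Fluor readout for cell viability.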

Chain of Androgen receptor (Homo sapiens) (P10275 whole entry, looked up): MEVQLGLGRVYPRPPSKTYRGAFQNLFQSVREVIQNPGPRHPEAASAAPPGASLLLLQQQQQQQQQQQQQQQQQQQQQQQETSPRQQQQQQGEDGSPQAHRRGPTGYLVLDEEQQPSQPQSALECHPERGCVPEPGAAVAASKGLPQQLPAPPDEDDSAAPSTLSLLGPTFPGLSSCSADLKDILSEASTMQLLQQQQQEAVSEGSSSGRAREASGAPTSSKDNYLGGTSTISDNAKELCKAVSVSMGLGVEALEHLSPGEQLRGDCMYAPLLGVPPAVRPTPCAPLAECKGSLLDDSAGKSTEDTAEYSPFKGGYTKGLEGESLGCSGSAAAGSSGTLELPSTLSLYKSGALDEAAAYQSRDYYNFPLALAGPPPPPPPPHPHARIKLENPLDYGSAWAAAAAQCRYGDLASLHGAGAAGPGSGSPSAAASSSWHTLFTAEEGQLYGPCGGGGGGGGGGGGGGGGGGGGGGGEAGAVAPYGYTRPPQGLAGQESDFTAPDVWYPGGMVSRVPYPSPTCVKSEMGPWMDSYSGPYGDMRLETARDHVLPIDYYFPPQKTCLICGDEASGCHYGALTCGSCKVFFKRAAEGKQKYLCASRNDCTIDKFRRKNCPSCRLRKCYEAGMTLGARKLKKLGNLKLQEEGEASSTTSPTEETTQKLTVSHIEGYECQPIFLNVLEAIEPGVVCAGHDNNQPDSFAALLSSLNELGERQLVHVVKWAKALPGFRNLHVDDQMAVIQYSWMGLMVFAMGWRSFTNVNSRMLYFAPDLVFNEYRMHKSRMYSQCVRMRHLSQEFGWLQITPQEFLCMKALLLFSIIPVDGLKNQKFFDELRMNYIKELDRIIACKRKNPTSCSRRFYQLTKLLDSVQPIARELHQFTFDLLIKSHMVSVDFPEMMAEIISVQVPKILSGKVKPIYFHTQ

| SMILES | Potency [1] | Potency [2] | Potency [3] | Potency [4] | Potency [5] | Potency [6] | outcome [7] | Potency [8] | Potency [9] | Potency [10] |
| --- | --- | --- | --- | --- | --- | --- | --- | --- | --- | --- |
| COc1ccc(C(=O)NCc2ccc(OCCN(C)C)cc2)cc1OC | inactive | inactive | inactive | inactive | inactive |  |  |  |  |  |
| CCSC(=O)N(CC)CC | inactive | inactive | inactive | inactive | inactive |  |  |  |  |  |
| COc1ccc(-c2cc(=S)ss2)cc1 | inactive | 26.6 µM (active) |  |  |  |  |  |  |  |  |
| BrC(Br)C(Br)Br | inactive | inactive | inactive | inactive | inactive | inactive | inactive | inactive | inactive | inactive |
| CCOC(=O)c1ccc(NC(=O)CN2CCCCC2)cc1 | inactive | 11.9 µM (active) | 10.6 µM (active) | 10.6 µM (active) | inactive | inactive | inactive | inactive | inactive | inactive |
| CSCC[C@H](NC(=O)[C@H](Cc1c[nH]c2ccccc12)NC(=O)CCNC(=O)OC(C)(C)C)C(=O)N[C@@H](CC(=O)O)C(=O)N[C@@H](Cc1ccccc1)C(N)=O | inactive | inactive | inactive | inactive | inactive |  |  |  |  |  |
| CC(=O)c1ccc[nH]1 | inactive | inactive | inactive | inactive | inactive |  | inactive | inactive | inactive | inactive |
| CC1CCC(C(C)CS)CC1S (stereo not drawn) | 49 µM (active) | inactive | inactive | inactive | inactive | inactive | inactive | inactive | inactive | inactive |
| CC12CC3CC(C)(C1)CC(N)(C3)C2 | inactive | 26.6 µM (active) | 29.8 µM (active) | 29.8 µM (active) | inactive |  |  |  |  |  |
| CC(=O)OCC1=C(C(=O)O)N2C(=O)[C@@H](NC(=O)CSc3ccncc3)[C@H]2SC1 | inactive | inactive | inactive | inactive | inactive |  |  |  |  |  |
| CCc1ccc(C)cc1 | inactive | inactive | inactive | inactive | inactive | inactive | inactive | inactive | inactive | inactive |
| C[C@H](CS)C(=O)N1CCC[C@H]1C(=O)O | inactive | inactive | inactive | inactive | inactive |  | inactive | inactive |  | inactive |
| CCCCCCC(CO)CCCC (stereo not drawn) | inactive | inactive | inactive | inactive | inactive |  |  |  |  |  |
| CCCCC[C@H](O)/C=C/[C@H]1[C@H](O)CC(=O)[C@@H]1C/C=C\CCCC(=O)O | inactive | inactive | inactive | inactive | inactive |  |  | inactive |  |  |
| Nc1cccc2c(N)cccc12 | inactive | 54.5 µM (active) | 47.2 µM (active) | 41.6 µM (active) | inactive |  |  | inactive |  |  |
| C1=CCC2CC=CC2C1 (stereo not drawn) | inactive | inactive | inactive | inactive | inactive | inactive | inactive | inactive | inactive | inactive |
| CCCCCCCC(=O)OCCCCCC | inactive | inactive | inactive | inactive | inactive | inactive | inactive | inactive | inactive | inactive |
| COc1cc(NCc2ccc3nc(N)nc(N)c3c2C)cc(OC)c1OC | inactive | 0.133 µM (active) | 0.15 µM (active) | 0.266 µM (active) | 0.674 µM (active) |  |  |  |  |  |
| CC(=O)C(C)=O | inactive | inactive | inactive | inactive | inactive |  |  |  |  |  |

| SMILES | Potency [1] | Potency [2] | Potency [3] | Potency [4] | Potency [5] | Potency [6] | outcome [7] | Potency [8] | Potency [9] | Potency [10] |
| --- | --- | --- | --- | --- | --- | --- | --- | --- | --- | --- |
| CC(=O)OCC(C)C | inactive | inactive | inactive | inactive | inactive |  | inactive |  | inactive | inactive |
| CC(C)(C)S | inactive | inactive | inactive | inactive | inactive |  |  |  |  |  |
| C=Cc1ccc(OC(C)=O)cc1 | inactive | inactive | inactive | inactive | inactive | inactive | inactive | inactive | inactive | inactive |
| CC1CCCC(=O)C1=O (stereo not drawn) | inactive | inactive | inactive | inactive | inactive | inactive | inactive | inactive | inactive | inactive |
| CCO[Si](C)(CCCOCC1CO1)OCC (stereo not drawn) | inactive | 13.7 µM (active) | 7.7 µM (active) | 27.3 µM (active) | inactive |  |  |  |  |  |
| CCCOC(=O)c1c(Cl)c(Cl)c(Cl)c(Cl)c1C(=O)OCCC | inactive | 54.5 µM (active) | 61.1 µM (active) | 61.1 µM (active) |  |  |  |  |  |  |
| O=C(O)CN1C(=O)c2cccc3cccc(c23)C1=O | inactive | inactive | inactive | inactive | inactive |  |  |  |  |  |
| Cc1ccc2c(c1)CCCN2 | inactive | inactive | inactive | inactive | inactive |  |  |  |  |  |
| CCC(C)(C)C(=O)O | inactive | inactive | inactive | inactive | inactive | inactive | inactive |  | inactive | inactive |
| COc1ccc(C2C(=O)c3ccccc3C2=O)cc1 | inactive | inactive | inactive | inactive | inactive |  |  |  |  |  |
| O=S(=O)(O)CO | inactive | inactive | inactive | inactive | inactive |  |  |  |  |  |
| Oc1ccc2c(c1)Cc1ccccc1-2 | inactive |  |  |  |  |  |  |  |  |  |
| NC(=O)c1ccccc1[N+](=O)[O-] | inactive | inactive | inactive | inactive | inactive |  |  |  |  |  |
| Cc1ccc(Cl)cc1N | inactive | inactive | inactive | inactive | inactive |  |  |  |  |  |
| COC(C)(C)OC | inactive | inactive | inactive | inactive | inactive |  |  |  |  |  |
| O=C(O)CCC(=O)c1ccc(-c2ccccc2)cc1 | inactive | inactive | inactive | inactive | inactive | inactive |  | inactive | inactive | inactive |
| CC(CCc1ccc(O)cc1)NCCc1ccc(O)c(O)c1 (stereo not drawn) | inactive | 13.3 µM (active) | 26.6 µM (active) | 23.7 µM (active) | inactive |  |  |  |  |  |
| CCC(=O)OCc1ccc(OC)cc1 | inactive | inactive | inactive | inactive | inactive |  |  |  | inactive |  |
| CC(=O)NNC(C)=O | inactive | inactive | inactive | inactive | inactive |  |  |  | inactive |  |

| SMILES | Potency [1] | Potency [2] | Potency [3] | Potency [4] | Potency [5] | Potency [6] | outcome [7] | Potency [8] | Potency [9] | Potency [10] |
| --- | --- | --- | --- | --- | --- | --- | --- | --- | --- | --- |
| C=CC(=O)O | inactive | inactive | inactive | inactive | inactive |  |  |  | inactive |  |
| CCN(CC)CCNC(=O)c1cc(Cl)c(N)cc1OC | inactive | inactive | inactive | inactive | inactive |  |  |  | inactive |  |
| CCCCCCCCCCCC(=O)OCC(O)CO (stereo not drawn) | inactive | inactive and 61.1 µM (active) | inactive | inactive and 61.1 µM (active) | inactive |  |  |  | inactive |  |
| CCCCCCCCCCCCCCCCCC(=O)OCC(CC)CCCC (stereo not drawn) | inactive | inactive | inactive | inactive | inactive |  |  |  | inactive |  |
| ClC1=C(Cl)C1(Cl)Cl | inactive | inactive | inactive | inactive | inactive |  |  |  | inactive |  |
| COc1ccc(C)cc1 | inactive | inactive | inactive | inactive | inactive |  |  |  | inactive |  |
| COc1ccc(N)c([N+](=O)[O-])c1 | inactive | inactive | inactive | inactive | inactive |  |  |  | inactive |  |
| SCCc1cnccn1 | inactive | inactive | inactive | inactive | inactive |  |  |  | inactive |  |
| O=C(O)/C=C/c1ccc(O)c(O)c1 | inactive | inactive | inactive | inactive | inactive |  |  | 27.5 µM (active) | inactive | inactive |
| Nc1nc(-c2ccc([N+](=O)[O-])cc2)cs1 | inactive | inactive | inactive | inactive | inactive |  |  |  | inactive |  |
| CCCCCc1ccco1 | inactive | 39.8 µM (active) | 44.7 µM (active) | 31.6 µM (active) | inactive |  |  |  | inactive |  |
| CC1CCCO1 (stereo not drawn) | inactive | inactive | inactive | inactive | inactive |  |  |  | inactive |  |
| CC(=O)OCCC1CCCCC1 | inactive | inactive | inactive | inactive | inactive |  |  |  | inactive |  |
| CCCCCC | inactive | inactive | inactive | inactive | inactive |  |  |  | inactive |  |
| CCCc1nc2c(C)cc(-c3nc4ccccc4n3C)cc2n1Cc1ccc(-c2ccccc2C(=O)O)cc1 | inactive | inactive | inactive | inactive | inactive |  |  |  | inactive |  |
| NC(=O)CCCCC(N)=O | inactive | inactive | inactive | inactive | inactive |  |  |  | inactive |  |
| CCC(Cl)CC(Cl)C(Cl)C(Cl)C(Cl)C(C)Cl (stereo not drawn) | inactive | inactive | inactive | inactive | inactive |  |  | inactive | inactive | inactive |
| O=C(O)CCS | inactive | inactive | inactive | inactive | inactive |  |  |  | inactive |  |
| CNS(=O)(=O)c1cc(C(=O)N2CCC(CCN3C4CCC3CC(n3c(C)nc5ccccc53)C4)(c3cccc(F)c3)CC2)c(Cl)cc1F (stereo not drawn) | 54.9 µM (active) | 3.06 µM (active) | 5.45 µM (active) | 6.11 µM (active) | 15.5 µM (active) |  |  | inactive |  | 34.4 µM (active) |
